Reference: PubChem BioAssay (Tox21)
“And” between values parts separate entries of the source, which are not always exact repeats. Equal entries are not always repeated. Inconclusive results are not listed. Where a call stands in place of a potency, no number is given. The source made the active and inactive calls. Unless noted, calls follow the shape of the dose curve; as a rule, active = well fitted activation curve with a large enough effect in the repeat runs; inconclusive = weak or mixed curves; inactive = no such curve, though single readings can be large or run the other way.

Molecular target: Nuclear receptor subfamily 1 group I member 3 (Homo sapiens) (UniProt Q14994)
Test: qHTS assay to identify small molecule agonists of the constitutive androstane receptor (CAR) signaling pathway (AID 1224839); also: nearly all actives have a fitted effect of over 15% in size;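 as to activation: HepG2 cells stably carrying human CAR and a CYP2B6 luciferase reporter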
Conditions: HepG2 hCAR CYP2B6-luciferase, agonist mode, 24 h; series mostly up to 92.4 µM
Outline: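 HepG2-CYP2B6-hCAR cells, 2500/well, 4 h pre-incubation; compounds 15 conc.; PK11195 0.75 uM final; 24 h, 37 C/5% CO2; ONE-Glo luciferase read.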
Potency is read from the fitted curve at half-maximal effect.

Nuclear receptor subfamily 1 group I member 3 (Homo sapiens), sequence (Q14994 whole entry, looked up): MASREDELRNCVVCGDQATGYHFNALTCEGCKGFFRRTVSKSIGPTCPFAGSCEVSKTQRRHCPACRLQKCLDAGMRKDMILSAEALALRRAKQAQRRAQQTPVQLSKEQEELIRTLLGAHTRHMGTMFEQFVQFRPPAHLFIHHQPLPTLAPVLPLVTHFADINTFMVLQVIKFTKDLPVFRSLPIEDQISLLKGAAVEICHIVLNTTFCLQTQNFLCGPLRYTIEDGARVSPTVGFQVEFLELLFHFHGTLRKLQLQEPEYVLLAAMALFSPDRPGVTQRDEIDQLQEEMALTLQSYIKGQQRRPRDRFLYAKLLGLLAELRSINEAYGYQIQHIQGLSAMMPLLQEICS

SMILES	Potency
Brc1ccc(Oc2ccc(Br)cc2Br)c(Br)c1	54.5 µM (active)
CC[C@H](C)[C@H]1O[C@]2(C=C[C@@H]1C)C[C@@H]1C[C@@H](C/C=C(\C)[C@@H](O[C@H]3C[C@H](OC)[C@@H](O[C@H]4C[C@H](OC)[C@@H](NC)[C@H](C)O4)[C@H](C)O3)[C@@H](C)/C=C/C=C3\CO[C@@H]4[C@H](O)C(C)=C[C@@H](C(=O)O1)[C@]34O)O2	inactive
CC(C)[C@@H](Nc1ccc(C(F)(F)F)cc1Cl)C(=O)OC(C#N)c1cccc(Oc2ccccc2)c1 (stereo not given in full)	inactive
Cc1ccc([N+](=O)[O-])[c]2c1[O][Hg]2	inactive
CC(C)N(C(=O)SC/C(Cl)=C/Cl)C(C)C	inactive
C[C@]12CC[C@H]3[C@@H](CCC4=CC(=O)CC[C@@H]43)[C@@H]1CC[C@@H]2OC(=O)CCc1ccco1	inactive
Fc1ccc(C(OCCN2CCN(CCCc3ccccc3)CC2)c2ccc(F)cc2)cc1	inactive
CN(C)c1ccc(N)cc1	9.45 µM (active)
N#CSCc1ccccc1	inactive
Cc1cccc(Cc2cnc[nH]2)c1C	inactive
CN(C)C(=S)SSC(=S)N(C)C	inactive
c1csc(-c2ccc(-c3cccs3)s2)c1	13.7 µM (active)
COP(=S)(NC(C)C)Oc1ccc(C)cc1[N+](=O)[O-] (stereo not given)	6.86 µM (active)
CCC1(CC)C(=O)N=C(O)NC1=O	inactive
CC(=O)C(Cl)C(=O)N(C)C (stereo not given)	inactive
CCOC(=O)CCN(SN(C)C(=O)Oc1cccc2c1OC(C)(C)C2)C(C)C	27.3 µM (active)

SMILES	Potency
COc1nc(C)nc(NC(=O)NS(=O)(=O)c2ccccc2Cl)n1	inactive
c1ccc2nc(N3CCNCC3)ccc2c1	inactive
CCCCC(CC)COC(=O)OOC(C)(C)C (stereo not given)	inactive
CCOP(=S)(OCC)Oc1cc(C)nc(N(CC)CC)n1	19.3 µM (active)
CC1CCCC1	inactive
COc1ccc2c(c1OC)C(=O)O[C@@H]2[C@H]1c2cc3c(cc2CCN1C)OCO3	inactive
CN/C(=N\[N+](=O)[O-])NCc1cnc(Cl)s1	inactive
CCOP(=O)(Sc1ccccc1)Sc1ccccc1	21.7 µM (active)
CCOC(=O)Cc1ccccc1	inactive
O=c1c2ccccc2c(=O)c2c1cc(Cl)c1[nH]c3c([nH]c12)c(Cl)cc1c(=O)c2ccccc2c(=O)c13	inactive
ClC1=C(Cl)[C@]2(Cl)[C@H]3[C@H]([C@@H]4C=C[C@H]3C4)[C@@]1(Cl)C2(Cl)Cl	13.7 µM (active)
[O]=[Cr][O][Cr]=[O]	inactive
O=Cc1ccccc1	inactive
Cc1ccc(C)c2ccccc12	inactive
CCNc1nc(NC(C)C(C)C)nc(SC)n1 (stereo not given)	48.6 µM (active)

System: not listed separately
Test: qHTS assay to identify small molecule antagonists of the estrogen related receptor signaling pathway with the pleiotropic PPARgamma coactivator (PGC) from Tox21 10K library - cell viability counter screen (AID 1224840; active = well fitted cell-killing curve with a large enough effect in the repeat runs, not every such curve was filed as active; also: nearly all actives have a fitted effect of over 40% in size)
Conditions: PGC/ERR reporter cells viability, CellTiter-Fluor, 17.5 h; series mostly up to 92.4 µM
Outline: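 Seeded PGC/ERR cells (2,000/well, 6 h, 37 C/5% CO2) get compound by pin tool; 17.5 h incubation at 37 C; CellTiter-Fluor added, 30 min, fluorescence measured.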

SMILES	Potency
CC[C@H](C)[C@H]1O[C@]2(C=C[C@@H]1C)C[C@@H]1C[C@@H](C/C=C(\C)[C@@H](O[C@H]3C[C@H](OC)[C@@H](O[C@H]4C[C@H](OC)[C@@H](NC)[C@H](C)O4)[C@H](C)O3)[C@@H](C)/C=C/C=C3\CO[C@@H]4[C@H](O)C(C)=C[C@@H](C(=O)O1)[C@]34O)O2	6.86 µM (active)
CSC(=O)c1c(C(F)F)nc(C(F)(F)F)c(C(=O)SC)c1CC(C)C	inactive
Oc1cc(Cl)cc(Cl)c1	inactive
CC(C)[C@@H](Nc1ccc(C(F)(F)F)cc1Cl)C(=O)OC(C#N)c1cccc(Oc2ccccc2)c1 (stereo not given in full)	inactive
Cc1ccc([N+](=O)[O-])[c]2c1[O][Hg]2	5.96 µM (active)
CNC(=O)O/N=C(\C)C(C)S(C)(=O)=O (stereo not given)	inactive
CC(C)C(Nc1ccc(C(F)(F)F)cc1Cl)C(=O)OC(C#N)c1cccc(Oc2ccccc2)c1 (stereo not given)	inactive
Cc1cccc(Cc2cnc[nH]2)c1C	inactive
CN(C)C(=S)SSC(=S)N(C)C	214 nM (active) and 243 nM (active) and 266 nM (active)
COP(=S)(NC(C)C)Oc1ccc(C)cc1[N+](=O)[O-] (stereo not given)	inactive
CCC1(CC)C(=O)N=C(O)NC1=O	inactive
CC(=O)C(Cl)C(=O)N(C)C (stereo not given)	inactive
c1ccc2nc(N3CCNCC3)ccc2c1	inactive
CCCCC(CC)COC(=O)OOC(C)(C)C (stereo not given)	inactive
CCOP(=S)(OCC)Oc1cc(C)nc(N(CC)CC)n1	inactive
CN/C(=N\[N+](=O)[O-])NCc1cnc(Cl)s1	inactive
CCOP(=O)(Sc1ccccc1)Sc1ccccc1	inactive
CNC(=O)Oc1cc(C)cc(C(C)C)c1	inactive
ClC1=C(Cl)[C@]2(Cl)[C@H]3[C@H]([C@@H]4C=C[C@H]3C4)[C@@]1(Cl)C2(Cl)Cl	inactive
Cc1ccc(C)c2ccccc12	inactive
CCNc1nc(NC(C)C(C)C)nc(SC)n1 (stereo not given)	inactive

System: not listed separately
Test: qHTS assay to identify small molecule antagonists of the estrogen related receptor signaling pathway with the pleiotropic PPARgamma coactivator (PGC) from Tox21 10K library (AID 1224841; call rule not given here; also: actives are mostly falling curves and most rising ones were filed inactive; nearly all actives have a fitted effect of over 50% in size)
Conditions: PGC/ERR reporter cell line, ONE-Glo luciferase, 18 h; series mostly up to 92.4 µM
Outline: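 Test chemicals dissolved in DMSO were applied to pre-incubated (6 h) PGC/ERR cells at 2,000 cells/well for an 18 h, 37 C treatment; reporter luminescence was then read using One-Glo.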

SMILES	Potency
Brc1ccc(Oc2ccc(Br)cc2Br)c(Br)c1	inactive
CNC(=O)O/N=C(\C)C(C)S(C)(=O)=O (stereo not given)	inactive
Fc1ccc(C(OCCN2CCN(CCCc3ccccc3)CC2)c2ccc(F)cc2)cc1	11.9 µM (active)
CCOC(=O)CCN(SN(C)C(=O)Oc1cccc2c1OC(C)(C)C2)C(C)C	30.6 µM (active)
COc1nc(C)nc(NC(=O)NS(=O)(=O)c2ccccc2Cl)n1	inactive
CNC(=O)Oc1cc(C)cc(C(C)C)c1	inactive
CCOP(=S)(OCC)SC(CCl)N1C(=O)c2ccccc2C1=O (stereo not given)	inactive
O=Cc1ccccc1	inactive
